Experimental data as given in PubChem BioAssay.

The compounds below were run on Neuregulin-1 EGF-like domain (assay: small molecules binding NRG1 EGF domain – biochemical, small-molecule microarray, 635 nm fluorescence, primary screen (AID 1081;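 also: binding of the protein to compounds printed on small-molecule microarray slides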)). Conditions: higher = more signal.

| SMILES | composite z-score |
| --- | --- |
| C[C@@H]1CCC2C(=O)N(Cc3ccccc3)C[C@@H](O)CN2[C@H]1c1ccc(Br)cc1 (stereo not given in full) | 0.963 |
| CCOC(=O)CCN1C(=O)[C@H]2[C@H]3[C@H](O)[C@H](O)CC(=O)[C@H]3CC[C@H]2C1=O | 0.518 |
| C#CCCCON=C1C[C@@H](O)[C@@H](O)[C@@H]2[C@@H]3C(=O)N(CCC(=O)OCC)C(=O)[C@@H]3CC[C@@H]12 | -0.307 |
| O=C1[C@H]2[C@H]3[C@H](O)[C@H](O)CC(=NOCc4ccccc4)[C@H]3CC[C@H]2C(=O)N1C[C@@H]1CCCO1 | 0.792 |
| C#CCCCON=C1C[C@@H](O)[C@@H](O)[C@@H]2[C@@H]3C(=O)N([C@@H](C)c4ccccc4)C(=O)[C@@H]3CC[C@H]12 | 0.755 |
| CCOC(=O)[C@H](Cc1ccccc1)NC(=O)CCC1CC(OC(=O)NCc2ccc3c(c2)OCO3)CC2(CCCC(COC(=O)NCc3cccc(C(F)(F)F)c3)O2)O1 (stereo not given in full) | 0.481 |
| C=CC[C@@H]1C=C[C@H](ON=C(C)CCN2CCc3nc(CC)c(CC)cc3C2)[C@@H](CO)O1 | 0.987 |
| O=C1C2C=CC(C(O)c3ccc([N+](=O)[O-])cc3)N(Nc3ccc([N+](=O)[O-])cc3)C2C(=O)N1c1ccccc1 (stereo not given) | 1.17 |
| CC(C)[C@H](NC(=O)OC(C)(C)C)[C@@H](O)CC(=O)OC(C)(C)C | -1.18 |
| NCCCCCNC(=O)[C@@H]1C[C@@H]2C(=O)N3CCC[C@H]3C(=O)N2[C@@H]1c1cccc(OCCO)c1 | 1.26 |
| COC(=O)CC=C[C@H](C)[C@@H](OCc1ccccc1Br)C(C)C | -0.334 |
| COc1ccc([Si](C)(C)[C@H]2[C@H](CCO)O[C@@]3(C(=O)N(Cc4cccc(NC(=O)[C@H](C)O)c4)c4ccccc43)[C@@H]2C)cc1 | 1.22 |
| CCOC(=O)CCN1C(=O)[C@H]2[C@H]3[C@H](O)C=CC(=O)[C@@H]3CC[C@H]2C1=O | -0.0122 |
| CCN1C(=O)[C@H]2[C@H]3[C@H](O)[C@H](O)CC(=NOC[C@@H](C)[C@H](OCc4ccccc4)C(C)C)[C@@H]3CC[C@H]2C1=O | 0.221 |
| CO[C@H]1COC(=O)[C@H](C)COC(=O)CC=C[C@@H](C)[C@H](OC)COC(=O)CC=C[C@@H]1C | -0.311 |
| C=C(CCCC)C(=O)CC[C@@H](OC(C)=O)c1cccc(OCCO)c1 | 1.36 |
| C[C@H](c1ccccc1)N1C(=O)[C@H]2[C@@H]3C(=CC[C@H]2C1=O)C(=O)[C@H]1O[C@H]1[C@H]3O | -0.133 |
| CC(C)CON=C1C[C@@H](O)[C@@H](O)[C@@H]2[C@@H]3C(=O)N(C[C@@H]4CCCO4)C(=O)[C@@H]3CC[C@H]12 | 0.59 |
| CCOC(=O)C1=CC[C@H]2C(=O)N(CC)C(=O)[C@@H]12 | 1.11 |
| C#CCCCON=C1C[C@@H](O)[C@@H](O)[C@@H]2[C@@H]3C(=O)N(c4cccc(Oc5ccccc5)c4)C(=O)[C@@H]3CC[C@@H]12 | 0.598 |
| CC(CCN1CCc2nc(-c3ccccc3)c(-c3ccccc3)cc2C1)=NOC(C)CN1CCCCc2nc(C)c(C)cc21 (stereo not given) | 0.885 |
| CCOC(=O)[C@H](CC(C)C)NC(=O)CCC1CC(OC(=O)NCc2cccc3ccccc23)CC2(CCCC(COC(=O)NCCc3ccccc3OC)O2)O1 (stereo not given in full) | 0.882 |
| COc1cccc([C@@H]2Oc3ccc(Br)cc3C(=O)[C@H]2O)c1 | 0.972 |
| CS(=O)(=O)CCOC(=O)C1=CC(CCCO)=CC(c2cccs2)N(Cc2cccc(OC(F)(F)F)c2)C=C1C(=O)OCCS(C)(=O)=O (stereo not given) | 1.14 |
| NC(=O)NCC#Cc1ccc2c(c1)[C@]1(C(=O)N2)[C@H](c2ccc(O)cc2)N2[C@H](c3ccccc3)[C@H](c3ccccc3)OC(=O)[C@H]2[C@@H]1C(=O)N1CCCCCCC1 | 0.839 |
| O=C(CS)NCCCCCNC(=O)[C@H]1C[C@H]2C(=O)N3CCC[C@H]3C(=O)N2[C@H]1c1cccc(OCCO)c1 | 1.35 |
| CO[C@H]1COC(=O)[C@H](C)NC(=O)[C@@H](C)COC(=O)CC=C[C@@H]1C | 0.547 |
| C=CCOC(=O)[C@H]1[C@@H]2C(=O)O[C@@H](c3ccccc3)[C@@H](c3ccccc3)N2[C@@H](c2ccc(OCCOC(=O)[C@H]3C[C@H]4C(=O)N5CCC[C@H]5C(=O)N4[C@H]3c3cccc(OCCO)c3)cc2)[C@]12C(=O)Nc1ccc(I)cc12 | 1.47 |
| CCN1C(=O)[C@H]2[C@H]3[C@H](O)[C@H](O)CC(=NOCC=C(C)CCC=C(C)C)[C@H]3CC[C@H]2C1=O | 1.07 |
| CC(C)[C@@H](OCc1ccccc1)[C@H](C)C=NOC[C@@H](C)[C@H](OCc1ccccc1)C(C)C | -0.44 |
